Source: PubChem BioAssay
Sampled rows, rich in hits. Any-hit rate of the full collection: about 6.5%.
Vaccinia mCherry: inhibitors of vaccinia virus infection (mCherry reporter signal) | Vaccinia virus mCherry reporter infection, fluorescence | Potency, µM (doses to about 36.5 µM), inactives show at the highest dose activity change, negative = inhibition, most hits filed as inhibitors | 310,000 compounds, 0.63% hits | AID 720579; calls by dose curve; tested in A549 cells; further: potency means the concentration at half of the fitted maximal effect; nearly all actives have a fitted effect of over 35% in size
LASV entry inh: Lassa virus entry inhibition; 300,000 compounds, 1.2% hits; Lassa virus pseudotype entry inhibition, cell reporter; Potency, µM (titrated, usually from 37.9 µM), without a hit: at the top dose activity change, negative = inhibition, usual class: inhibitors; AID 540256; calls by dose curve; tested in HEK293 cells; further: potency means the concentration at half of the fitted maximal effect; nearly all actives have a fitted effect of over 50% in size
HCMV antiviral: blocks human cytomegalovirus replication; activity change, negative = inhibition, % at 57.5 µM; 410,000 compounds, 4.5% hits; HFF cells, HCMV-luciferase reporter, 72 h; active compounds read low; in the data active means activity change below about -60%; inconclusive means no clear call, values can overlap the other calls; inactive means above about -39%
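Human foreskin fibroblasts infected with luciferase-reporter HCMV at MOI 1 PFU/cell, compounds at two doses. Luciferase measured 72 h post infection; normalized to buffer-only basal and Salinomycin (10uM) controls.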
Marburg entry inh: Marburg virus entry inhibition. AID 540276. 300,000 compounds, 1.8% hits. Potency, µM (top dose mostly 37.8 µM), inactives show at the highest dose activity change, negative = inhibition, most hits filed as inhibitors. Marburg virus pseudotyped entry inhibition, cell reporter; calls by dose curve; tested in HEK293 cells; further: potency means the concentration at half of the fitted maximal effect
FMDV antiviral: antivirals against foot and mouth disease virus. FMDV antiviral cell-based qHTS. Potency, µM (doses to about 57.9 µM), without a hit: at the highest dose activity change, negative = inhibition, actives largely listed as inhibitors. AID 1159524. 410,000 compounds, 1.2% hits; calls by dose curve; tested in HEK293T cells; further: read-out not given here; potency means the concentration at half of the fitted maximal effect; nearly all actives have a fitted effect of over 45% in size
Vaccinia Venus: inhibitors of vaccinia virus (Venus reporter); 330,000 compounds, 0.46% hits; Vaccinia virus Venus reporter expression, fluorescence; Potency, µM (series often up to 36.5 µM), for the others: top-dose activity change, negative = inhibition, usual class: inhibitors; AID 720580; calls by dose curve; tested in A549 cells; further: potency means the concentration at half of the fitted maximal effect; nearly all actives have a fitted effect of over 30% in size
Numbers without * were called inactive; i = inactive; ? = inconclusive; · = no result shown; ! = not confirmed by another sample; [ ] = remark or other dose. On the % scale 0 is the no-effect control and ±100 the full control effect.

SMILES	Vaccinia mCherry	LASV entry inh	HCMV antiviral	Marburg entry inh	FMDV antiviral	Vaccinia Venus
Cc1conc1NC(c1cccs1)c1ccc2cccnc2c1O (stereo not given)	·	·	·	1%	·	·
COc1ccc(CCNC(=O)Cn2nc(C)c3c(C)n(-c4ccc(C)cc4)nc3c2=O)c(OC)c1	-28%	?	-91*	·	?	?
COc1ccc(C)cc1NC(=O)c1ccc(CN2CCN(c3ccccc3)CC2)cc1	-6%	?	?	?	?	-3%
O=C1Nc2ccccc2/C1=C/c1cnc[nH]1	·	11%	?	?	112%	·
N#Cc1c(NC(=S)NC(=O)c2ccccc2)sc2c1CCCCC2	i	·	·	·	·	-8%
Cc1ccc(S(=O)(=O)N(C)C)cc1NC(=O)C(C)N(C)Cc1sccc1C (stereo not given)	?	·	-61*	?	16µM*	?
CCCC[C@@H](C=O)NC(=O)[C@H](CC(C)C)NC(=O)OCc1ccccc1	-20%[60.7 µM]	·	·	·	-5%	-15%[60.7 µM]
CC(=O)Nc1ccc(-c2nnc3n(Cc4ccc(C)cc4)c(=O)c4ccccc4n23)cc1	-9%	2%[46.1 µM]	8	3%[46.1 µM]	-13%	1%
CC[N+]12CCC(CC1)C(=C(c1ccccc1)c1ccccc1)C2	-11%	16%	-61*	-7%	-24%	-7%
O=S(=O)(CCN1CCOCC1)c1ccc(Cl)cc1	-22%	-17%	17	-25%	-19%	?
COc1ccc2[nH]c3c(c2c1)CCNC3=O	·	·	-25	·	8%	·
Cc1ccc(Nc2ncnc3sc(C)c(C)c23)cc1	-30%	5%	53	5%	40%	-14%
COc1cc(OC)c(-c2nn3c(-c4n[nH]c5c4CCC5)nnc3s2)cc1OC	7.1µM*!	·	·	·	·	?
COC(=O)c1cc2c(c3c4ccccc4n(S(=O)(=O)c4ccccc4)c13)C(=O)N(Cc1ccc(N(C)C)cc1)C2	·	·	-14	·	·	·
Cc1c(C(=O)NC2CCCC2)sc2ncnc(NCCN(C)C)c12	-7%	·	·	·	-5%	-4%
Cc1cc(C(=O)Nc2c(C)nn(Cc3c(Cl)cccc3Cl)c2C)no1	·	5.8µM*	-62*	2.6µM*	-10%	·
CCS(=O)(=O)c1ccc(OC)c(N=Nc2ccc(O)c3ncccc23)c1	?	?	?	?	?	-23%
O=C(Nc1ccccn1)c1ccc(CN(c2ccccc2)S(=O)(=O)c2ccccc2)cc1	-9%	?	?	?	8%	-9%
O=[N+]([O-])/C(C(=C(Cl)Cl)N1CCN(Cc2ccccc2)CC1)=C1\NCCN1Cc1ccc(Cl)nc1	10µM*	-11%	-14	?	12%	?
Cn1cccc1C(=O)OCC(=O)Nc1ccc2c(c1)OCCO2	-6%	7.1µM*	132	6.3µM*	-28%	-7%
CC1=C(C(=O)N2CCN(c3ccc(Cl)cc3)CC2)C2(CCC(C)CC2)OC1=O (stereo not given)	-11%	-17%[46.1 µM]	19	?	-22%	-13%
CCC(C)[C@H](N)c1nnc(SCc2ccc(Cl)c(Cl)c2)o1 (stereo not given in full)	-7%	11%[46.1 µM]	-11	11%[46.1 µM]	-18%	7%
COc1ccc2c(c1)[C@@H](NC(=O)c1c(C)noc1C)[C@H](C)[C@@H](c1ccccc1)N2C(=O)NC(C)C	·	·	0	·	·	·
COc1ccc(NC(=O)Cc2cccs2)cc1S(=O)(=O)N1CCCCC1	-4%	1µM*	-6	-24%	21%	-17%
CC(=O)c1cn(C(=O)c2ccc(Cl)cc2)c2ccccc12	-8%	11%[46.1 µM]	-67*	9%[46.1 µM]	-20%	-14%
SMILES	Vaccinia mCherry	LASV entry inh	HCMV antiviral	Marburg entry inh	FMDV antiviral	Vaccinia Venus
Cc1c(CN2CCC(CO)(Cc3cccc(C(F)(F)F)c3)CC2)c2ccccc2n1C	?	?	-99*	?	-26%	?
CCN1CCN(Cc2ccc(NC(=O)c3ccc(C)c(/C=C/c4cnc(Nc5cc(N6CCNCC6)nc(C)n5)cn4)c3)cc2C(F)(F)F)CC1	?	·	·	·	?	8.9µM*
c1ccc(COc2ccc(-c3cc4nc(NCc5ccc6c(c5)OCO6)ccn4n3)cc2)cc1	?	·	-64*	·	-29%	-24%
COC(=O)[C@]1(C)CCC[C@@]2(C)C3CC[C@@]4(C)C[C@]3(CCC21)CC(=O)N4 (stereo not given in full)	i	·	-8	·	?	-24%
Cn1cc(S(=O)(=O)N2CCc3ccccc32)cc1C(=O)NC(C)(C)C	i	·	-79*	·	?	-10%
CCCCNC(=O)c1ccccc1C(=O)NCCCC	·	1%	6	-13%	-12%	·
C[C@@H]1CC[C@H]2C(=O)N3[C@@H](CC[C@@H](C)[C@@H]3c3ccc(Br)cc3)C(=O)N2[C@@H]1c1ccc(Br)cc1	·	·	·	-25%[14.2 µM]	·	·
O=[N+]([O-])c1ccc(N2CCN(S(=O)(=O)Cc3ccccc3)CC2)cc1N1CCOCC1	-14%	13µM*	1	?	?	-29%
Oc1cc2c(cc1O)[C@H]1c3ccccc3CNC1CC2 (stereo not given in full)	·	·	·	16µM*	·	·
O=c1[nH]c2ccccc2n1C1CCN(C(CCc2ccccc2)c2nnnn2C2CCCCC2)CC1 (stereo not given)	?	·	-91*	·	28µM*	?
O=C(O)C1CCCCN1c1ccccc1[N+](=O)[O-] (stereo not given)	1%	·	15	·	-7%	3%
CCOC(=O)C1(Cc2cccc(OC)c2)CCN(Cc2cccc(O)c2)CC1	-6%	-15%	-30	?	?	-7%
COc1ccc(NS(=O)(=O)c2ccc3oc(SCc4ccc(F)cc4)nc3c2)cc1	?	?	-61*	?	?	?
COC(=O)C(c1ccccc1)(c1cn(Cc2ccccc2)c2ccccc12)C(Nc1ccccc1)c1ccccc1 (stereo not given)	·	·	-21	·	·	·
COc1ccc(C(NC(=O)c2cccnc2)c2cc(Cl)c3cccnc3c2O)cc1OC (stereo not given)	-11%[1.46 µM]	16µM*	-97*	7.1µM*	?	?
CNC(=O)c1ccccc1C1(O)c2ccccc2CCc2ccccc21	·	·	13	·	·	·
COc1ccc(-c2csc3nc(-c4ccc(F)cc4)oc(=O)c23)cc1	-25%	-6%[46.1 µM]	8	·	-3%	-16%
N#CC(c1ccc(Cl)cc1)c1ccc(Cl)nn1 (stereo not given)	i	13%	-82*	?	6%	-15%
O=C(c1cc(COc2ccc3ncccc3c2)on1)N1CCC[C@H]1CO	-11%	?	?	-21%	-11%	-17%
COc1ccc(-c2cc(C(=O)NC(Cc3cc4ccccc4[nH]3)C(=O)O)c(C)o2)cc1OC (stereo not given)	i	19%	25	3%[46.1 µM]	21%	-6%
O=C(O)c1cccc(NS(=O)(=O)c2ccc(S(=O)(=O)N3CCOCC3)cc2)c1	·	·	-76*	·	-16%	·
CCC(C)NC(=O)c1ccc(Cn2c(=O)c3cccn3c3cccnc32)cc1 (stereo not given)	-10%	-9%[46.1 µM]	3	·	-3%	-9%
O=S(=O)([N-]c1nc2ccccc2nc1-[n+]1ccccc1)c1ccc(Cl)cc1	·	1%	-62*	0%	4%	-13%
Cc1oc(-c2ccc3c(c2)OCCO3)cc1C(=O)NC(CCC(=O)O)C(=O)O (stereo not given)	·	-22%	52	-22%	41%	·
CCCN(CCC)CC(O)Cn1cc(/C=C/C(=O)c2ccc(OCC)cc2)c2ccccc21 (stereo not given)	?	?	-106*	?	0%	?
CCCSc1nsc(NC(=O)Nc2ccc(F)cc2F)n1	·	·	-101*	·	7%	·
CC(NC(=S)Nc1cccc(C(F)(F)F)c1)C(C)(C)C (stereo not given)	-6%	10µM*	?	?	?	-21%
